Only some compounds are listed: those with a hit (about 11% of all), similar ones and a draw of the others.
BAZ2B block: qHTS Assay for Inhibitors of BAZ2B. Bromodomain adjacent to zinc finger domain protein 2B (Homo sapiens), Q9UIF8. Potency, µM (titrated, usually from 114 µM), for the others: at the highest dose activity change, negative = inhibition, most hits filed as inhibitors. AlphaScreen BAZ2B-H3K14Ac peptide displacement. actives 4.4% (n = 360,000); note: % is set by controls: 0 for no effect and ±100 for the full control effect; nearly all actives have a fitted effect of over 60% in size
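BAZ2B 50 nM plus b-H3(5-23)K14Ac 50 nM, PBS pH 7.4/0.01% Tween-20, 30 min RT; compound added (max 110 uM), 30 min RT; streptavidin donor/Ni-chelate acceptor beads 10 ug/mL final, 20 min dark; AlphaScreen read.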
HP1b binding inh: HTS for Inhibitors of HP1-beta Chromodomain Interactions with Methylated Histone Tails | Chromobox protein homolog 1 (Homo sapiens), P83916 | AlphaScreen HP1-beta / biotin-H3K9me3 peptide binding | Potency, µM (top dose mostly 114 µM), for inactives: at the highest dose activity change, negative = inhibition, actives largely listed as inhibitors | actives 0.56% (n = 390,000) | AID 540317, 2011; note: nearly all actives have a fitted effect of over 70% in size
Target sequence (P83916 whole entry, looked up): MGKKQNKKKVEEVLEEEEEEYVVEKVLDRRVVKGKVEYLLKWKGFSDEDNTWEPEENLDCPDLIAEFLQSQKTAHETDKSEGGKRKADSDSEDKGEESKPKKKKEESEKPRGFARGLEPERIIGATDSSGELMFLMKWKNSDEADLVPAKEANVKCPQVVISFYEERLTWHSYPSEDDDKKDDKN
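Compound inhibition of the preformed complex between 50 nM HP1-beta and 50 nM biotinylated H3K9me3 peptide was read by AlphaScreen. Buffer was PBS pH 7.4 with 0.01% Tween-20. Incubations ran 30 min at room temperature, with 10 ug/mL donor/acceptor beads.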
JMJD2A Tudor inh: qHTS Assay for Inhibitors of JMJD2A-Tudor Domain | actives 4.4% (n = 390,000) | AlphaScreen JMJD2A-Tudor / H3K4me3 peptide binding | Lysine-specific demethylase 4A (Homo sapiens), O75164 | AID 504339, 2011 | Potency, µM (highest dose often 114 µM), without a hit: top-dose activity change, negative = inhibition, hits mostly inhibitors; note: % is set by controls: 0 for no effect and ±100 for the full control effect; nearly all actives have a fitted effect of over 50% in size
G9a block: qHTS Assay for Inhibitors of Histone Lysine Methyltransferase G9a | Histone-lysine N-methyltransferase EHMT2 (Homo sapiens), Q96KQ7 | G9a H3K9 monomethylation, AlphaScreen, 2 h | Potency, µM (titrated, usually from 102 µM), inactives show at the highest dose activity, negative = inhibition, most hits filed as inhibitors | actives 8.8% (n = 350,000); note: % is set by controls: 0 for no effect and ±100 for the full control effect; nearly all actives have a fitted effect of over 75% in size
Target sequence (Q96KQ7 913-1193 limits assumed): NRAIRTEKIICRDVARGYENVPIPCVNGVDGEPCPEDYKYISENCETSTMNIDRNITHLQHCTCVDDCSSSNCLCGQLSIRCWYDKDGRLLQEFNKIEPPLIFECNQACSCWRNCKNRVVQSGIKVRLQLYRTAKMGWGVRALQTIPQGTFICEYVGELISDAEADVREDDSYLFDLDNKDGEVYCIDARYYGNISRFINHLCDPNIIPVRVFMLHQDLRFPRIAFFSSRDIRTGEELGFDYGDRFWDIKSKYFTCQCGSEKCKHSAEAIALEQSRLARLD
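Enzyme 20 nM + cpd, 15 min RT; add b-H3K9 pep 500 nM / SAM 20 uM; 2 h RT; anti-H3K9me1 Ab 0.5 ug/mL + SA donor / anti-rabbit acceptor beads 20 ug/mL each, 10 min; AlphaScreen read.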
PLK1 PBD block: qHTS for Inhibitors of PLK1-PDB (polo-like kinase 1 - polo-box domain): Primary Screen | Serine/threonine-protein kinase PLK1 (Homo sapiens), P53350 | Plk1 PBD binding of FITC phosphopeptide, fluorescence polarization | Potency, µM, for the others: max response, negative = inhibition, usual class: inhibitors | actives 2.8% (n = 360,000); note: series mostly up to about 57 µM; % is set by controls: 0 for no effect and ±100 for the full control effect; nearly all actives have a fitted effect of over 65% in size
VDR inhibitor: Inhibitors of the vitamin D receptor (VDR): qHTS; VDR-SRC2-3 peptide fluorescence polarization, 2 h; Potency, µM, inactives show max response, negative = inhibition, actives largely listed as inhibitors; actives 0.93% (n = 400,000); AID 504847, 2011; note: % is set by controls: 0 for no effect and ±100 for the full control effect
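The screen uses fluorescence polarization to detect compounds that interfere with recruitment of the SRC2-3 coactivator peptide to VDR; plates are read after 2 h at room temperature.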
* marks the source's active call; other numbers are inactive results; ? = inconclusive; · = not tested or not shown; [ ] = remark or other dose. Calls come from the whole dose curve; as a rule, active = well fitted curve in the direction sought with a large enough effect; inconclusive = small, poorly fitted or top-dose-only effect, or another doubt; inactive = no such curve, though single readings can be large; an effect the other way counts as inactive or inconclusive. Potency is the fitted concentration of half-maximal effect.

SMILES	BAZ2B block	HP1b binding inh	JMJD2A Tudor inh	G9a block	PLK1 PBD block	VDR inhibitor
CN(C)CCn1c(=S)[nH]c2ncccc2c1=O	-35%	0%	7%	28µM*	3%	0%
CCCCn1c(=O)c2[nH]c(C34CC5CC(CC3C5)C4)nc2n(CCCO)c1=O	·	·	·	27%[59 µM]	·	?
O=C(NNC(=S)NCc1ccc(Cl)cc1)c1ccc2c(c1)OCO2	-1%	48%	-21%	6%	?	2%
Cc1cnc(CNc2ncncc2-c2ccc3c(c2)OCO3)cn1	·	·	·	-4%[0.501 µM]	·	-7%
C=C1CC[C@@H]2[C@](C)(CO)[C@H](O)CC[C@@]2(C)[C@@H]1C/C=C1/C(=O)OCC1O (stereo partly specified)	·	14%	-19%	·	-5%	4%
COc1ccc(-c2n[nH]c(=S)n2-c2ccccc2C)cc1OC	-20%	33%	11µM*	7.9µM*	-18%	-1%
CCc1ccc(S(=O)(=O)Nc2cc(SCC(=O)O)c(O)c3ccccc23)cc1	?	?	22µM*	3.5µM*	1.2µM*	?
O=c1[nH][nH]c(-c2ccccc2O)c1C(C[N+](=O)[O-])c1ccc(Br)cc1 (stereo unspecified)	?	-3%	?	4%[59 µM]	?	?
Cc1ccc(OC(C)C(=O)Nc2ccc3c(c2)n(C)c(=O)n3C)c(C)c1 (stereo unspecified)	56µM*	10%	-21%	8%[59 µM]	-11%	-5%
CCOC(=O)c1cnc2oc3ccccc3n2c1=O	18%	-17%	-16%	·	-16%	-14%
CC1=CC(=O)OC1Cc1ccc2ccccc2n1 (stereo unspecified)	·	·	·	·	·	-4%
CCOC(=O)c1ccccc1NC(=O)CSc1nnc(CC)n2c1cc1occc12	?	12%	-7%	-28%[59 µM]	·	-7%
O=C(Cn1nc2ccccc2n1)N/N=C/c1cc([N+](=O)[O-])ccc1O	11µM*	-9%	?	?	7.5µM*	-22%
CC(C)C(=O)NC(c1ccco1)c1c(O)ccc2ccccc12 (stereo unspecified)	-34%	-5%	?	32µM*	-8%	-4%
CC(C)CN1CCNC(=O)C1CC(=O)NCCCN1CCCc2ccccc21 (stereo unspecified)	79µM*	2%	-34%	-11%[12.7 µM]	-13%	3%
Cc1ccc(/C=C/S(=O)(=O)NCC(=O)OCC(=O)Nc2ccc(C(=O)N(C)C)cc2)cc1	13%	30%	-4%	19%[12.7 µM]	-1%	17%
COc1ccc(C(=O)NC(=S)N2CCC(C)CC2)cc1Br	?	51%	?	8%	-3%	-3%
O=C(CN1CCCCC1)Nc1ccccc1	5%	44%	-5%	-6%	1%	17%
Nc1c(C=C2C=CC(=O)C=C2)c(=O)nc2sc(CC(=O)N3CCOCC3)nn12	?	16%	-9%	·	-13%	-4%
CC1CCCCC1NC(=O)CCNS(=O)(=O)c1cc(Br)cnc1N (stereo unspecified)	-5%	24%[57 µM]	-2%	·	8%	1%
Cc1ccc(N2C(=O)/C(=C\c3ccco3)SC2=S)cc1	56µM*	-15%	-32%	-6%[12.7 µM]	-6%	-26%
O=C(O)c1cc([N+](=O)[O-])c(N2CCCC2)c([N+](=O)[O-])c1	-14%	9%	3%	8.9µM*	-2%	-1%
COCCSc1ccccc1C(=O)Nc1ccc(Cl)cc1	?	20%	?	7.1µM*	-12%	-3%
CCS(=O)(=O)N1Cc2ccccc2CC1C(=O)N1CCN(c2ccccc2)CC1 (stereo unspecified)	50µM*	?	25µM*	2%[2.33 µM]	-15%	-5%
CC(C(=O)Nc1ccc(Br)cc1)N(C)CC(=O)NCc1ccco1 (stereo unspecified)	-5%	25%	-7%	8.9µM*	-2%	5%
SMILES	BAZ2B block	HP1b binding inh	JMJD2A Tudor inh	G9a block	PLK1 PBD block	VDR inhibitor
CC(C)C[C@@H](CNCC(=O)[C@H](C)NC(=O)c1[nH]cnc1C(=O)N[C@@H](C)CN)NC(=O)c1nc[nH]c1C(=O)N[C@@H](CO)C(=O)O	·	27%	89µM*	·	-9%	-9%
CCN(CC)S(=O)(=O)c1cc(OC)ccc1N=Nc1ccc(O)c2ncccc12	20µM*	?	13µM*	8.9µM*	-20%	-4%
O=C(CSc1nc(O)c(-c2ccccc2)c(=O)[nH]1)N1CCOCC1	?	41%	-4%	-2%	-2%	-15%
N#Cc1nc(Nc2cc(F)cc(F)c2)c2ncn(CCCO)c2n1	·	·	-7%	·	·	·
COc1cccc(NC(=O)C2CCC(CNC(=O)[C@@H]3Cc4ccccc4CN3)CC2)c1 (stereo partly specified)	-8%	24%	-16%	16%[0.0925 µM]	-10%	4%
Cc1cccc(C)c1NC(=O)c1cc(S(=O)(=O)N2CCOCC2)ccc1F	-5%	6%	-6%	-5%[59 µM]	-13%	-11%
COC(=O)c1cc(=O)n(CCc2ccc(OC)c(OC)c2)c(=Nc2ccc(F)c(Cl)c2)s1	?	-6%	?	25µM*	-9%	-21%
Cc1cccc(N2CCN(C(=O)CS(=O)(=O)c3cccc4nsnc34)CC2)c1C	-32%	19%[57 µM]	-29%	3%[59 µM]	·	6%
CCOCCCn1c(=N)c(C(=O)NCc2cccnc2)cc2c(=O)n3ccccc3nc21	-14%	34%	-17%	-3%[59 µM]	·	-10%
COc1ccc(Cl)cc1NCCC(O)c1ccc(F)cc1 (stereo unspecified)	?	-1%	?	35µM*	-12%	-1%
COC(=O)/C=C1/SC(=NC(=O)c2cccc([N+](=O)[O-])c2)NC1=O	?	43%	-10%	20µM*	?	?
CCOC(=O)C1=C(C)OC(N)=C(C#N)C1c1ccc(OC)c(CSc2ccccn2)c1 (stereo unspecified)	?	20%	?	22µM*	-5%	-9%
Cc1c(CC(=O)O)c(=O)oc2c(C)c(OCc3ccccc3)ccc12	4%	37%	-7%	3%	-5%	11%
COc1cccc(N2C(=O)Nc3ccc(Br)cc3C2(O)C(=O)NCCN(C)C)c1 (stereo unspecified)	4%	29%	-6%	11%[2.33 µM]	-7%	2%
Cc1ccc(NC(=S)N/N=C/c2ccc([N+](=O)[O-])s2)cc1	14µM*	?	40µM*	40µM*	-4%	-4%
COc1ccc(S(=O)(=O)N/N=C(/C)c2ccncc2)c(OC)c1	-3%	55%	2%	25µM*	?	-22%
COc1ccc(CCC(=O)NCCc2csc(-c3ccc(C(F)(F)F)cc3)n2)cc1	-6%	17%[57 µM]	-11%	-10%[59 µM]	·	-3%
NC(=O)C1CCN(c2ccc3c(c2)S(=O)(=O)c2ccccc2C3=O)CC1	·	38%	-11%	·	-7%	1%

Bioassay records (PubChem BioAssay)
